Experimental data as given in the supplement of paper PMC10849652.
The full data set covers some 7,900 targets. This sample favours those with a hit. About 0.6% of all pairs of compound and target were hits. A number with no mark means an inactive call.

Legend:
Test in all cases: log2 fold change, soluble protein after heating vs DMSO (PISA); higher = thermal stabilisation; K562 cells, 10 uM, 30 min; active = over 0.2 and 3.5 SD of the protein, either way, in both replicates (recomputed)
[1] = compound: CC1=C(C=C(C=C1)NC(=O)C2=CC(=CC=C2)C(C)(C)C#N)NC3=CC4=C(C=C3)N=CN(C4=O)C
Summary of the method: (§1)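 Thermal stability values are relative to control samples and come from duplicates. They are expressed as log2 fold changes. For measurement, K562 cells (2×10^6 cells/mL) received 10 μM compound for 30 min, and aliquots were heated for 3 min over 48°C-58°C, pooled, and extracted at 4°C in PBS with 0.5% NP-40. Soluble protein, the supernatant after 21,000xg for 90 min, was quantified by TMTpro 16plex LC-MS/MS with equalised channel sums.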

[2] = compound: CC1=C(C=C(C=C1)NC(=O)C2=CC(=CC=C2)N(C)C)NC(=O)C3=CC=C(C=C3)O
Summary of the method: as §1

[3] = compound: CC1=CC=C(C=C1)SC2=C3C=C(SC3=CN=C2)C(=O)N
Summary of the method: as §1

[4] = compound: CC1=NC(=CC=C1)C2=C(N=C(N2)C(C)(C)C)C3=CC4=NC=CN=C4C=C3
Summary of the method: as §1

Nexturastat A = compound: CCCCN(Cc1ccc(C(=O)NO)cc1)C(=O)Nc1ccccc1 [Nexturastat A]
Summary of the method: as §1

vemurafenib = compound: CCCS(=O)(=O)Nc1ccc(F)c(C(=O)c2c[nH]c3ncc(-c4ccc(Cl)cc4)cc23)c1F [vemurafenib]
Summary of the method: as §1

[5] = compound: CCCS(=O)(=O)Nc1ccc(F)c(C(=O)c2c[nH]c3ncc(Cl)cc23)c1F
Summary of the method: as §1

[6] = compound: CCCc1cc(C)[nH]c(=O)c1CNC(=O)c1cc(-c2ccnc(N3CCN(C)CC3)c2)cc2c1cnn2C(C)C
Summary of the method: as §1

givinostat = compound: CCN(CC)Cc1ccc2cc(COC(=O)Nc3ccc(C(=O)NO)cc3)ccc2c1 [givinostat]
Summary of the method: as §1

barasertib = compound: CCN(CCCOc1ccc2c(Nc3cc(CC(=O)Nc4cccc(F)c4)[nH]n3)ncnc2c1)CCOP(=O)(O)O [barasertib]
Summary of the method: as §1

[7] = compound: CC[C@@H]1C(=O)N(C)c2cnc(Nc3ccc(C(=O)NC4CCN(C)CC4)cc3OC)nc2N1C1CCCC1
Summary of the method: as §1

volasertib = compound: CC[C@@H]1C(=O)N(C)c2cnc(Nc3ccc(C(=O)N[C@H]4CC[C@H](N5CCN(CC6CC6)CC5)CC4)cc3OC)nc2N1C(C)C [volasertib]
Summary of the method: as §1

[8] = compound: CC[C@H](C)N1C=C(C2=C(C=C(C=C21)C3=CN=C(C=C3)N4CCNCC4)C(=O)NCC5=C(C=C(NC5=O)C)C)C
Summary of the method: as §1

epoxomicin = compound: CC[C@H](C)[C@@H](C(=O)N[C@@H]([C@@H](C)O)C(=O)N[C@@H](CC(C)C)C(=O)[C@]1(CO1)C)NC(=O)[C@H]([C@@H](C)CC)N(C)C(=O)C [epoxomicin]
Summary of the method: as §1

[9] = compound: CCn1c(C(=O)N(C2CC2)C2CC2)cc2c3c(ncn3C)c(Nc3cc(C)n(C)n3)nc21
Summary of the method: as §1

[10] = compound: CCn1cc(-c2ccnc3[nH]c(-c4cccc(CN(C)C)c4)cc23)c(-c2ccc(NC(=O)N(C)C)cc2)n1
Summary of the method: as §1

[11] = compound: CN(C)CC(=O)Nc1ccc2[nH]c(=O)c3ccccc3c2c1
Summary of the method: as §1

rosiglitazone = compound: CN(CCOC1=CC=C(C=C1)C[C@H]2C(=O)NC(=O)S2)C3=CC=CC=N3 (racemic) [rosiglitazone]
Summary of the method: as §1

[12] = compound: CN1C2=C(C3=C1C(=O)N(N=C3)CC4=CC(=CC=C4)N)SC(=C2)S(=O)C
Summary of the method: as §1

[13] = compound: CN1CCC(CNc2ccc3ncc(-c4cccc(OC(F)(F)F)c4)n3n2)CC1
Summary of the method: as §1

Sequence of UniProt P42226 (P42226 whole entry, looked up): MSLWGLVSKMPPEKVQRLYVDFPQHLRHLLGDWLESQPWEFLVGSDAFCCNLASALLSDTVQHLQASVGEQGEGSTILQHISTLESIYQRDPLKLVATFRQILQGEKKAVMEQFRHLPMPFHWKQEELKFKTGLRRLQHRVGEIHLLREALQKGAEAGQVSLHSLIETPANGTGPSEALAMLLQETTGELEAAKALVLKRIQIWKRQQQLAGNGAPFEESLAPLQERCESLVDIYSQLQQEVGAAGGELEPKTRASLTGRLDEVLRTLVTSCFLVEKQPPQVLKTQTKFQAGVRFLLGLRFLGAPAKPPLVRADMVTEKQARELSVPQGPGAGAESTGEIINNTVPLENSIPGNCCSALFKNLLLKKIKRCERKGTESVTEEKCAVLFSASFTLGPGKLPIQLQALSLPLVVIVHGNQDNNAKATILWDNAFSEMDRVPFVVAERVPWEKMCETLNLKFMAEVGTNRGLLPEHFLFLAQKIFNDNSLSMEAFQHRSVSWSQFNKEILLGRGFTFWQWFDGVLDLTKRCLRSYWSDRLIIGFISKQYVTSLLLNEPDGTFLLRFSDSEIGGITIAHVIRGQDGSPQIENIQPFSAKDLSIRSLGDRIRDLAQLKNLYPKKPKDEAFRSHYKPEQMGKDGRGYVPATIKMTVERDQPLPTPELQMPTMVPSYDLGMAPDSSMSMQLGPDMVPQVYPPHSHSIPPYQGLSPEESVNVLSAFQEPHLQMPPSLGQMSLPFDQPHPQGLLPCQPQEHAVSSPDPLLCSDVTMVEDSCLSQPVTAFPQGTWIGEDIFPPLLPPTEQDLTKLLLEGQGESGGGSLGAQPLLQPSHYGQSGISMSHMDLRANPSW
Sequence of UniProt Q86VD7 (Q86VD7 whole entry, looked up): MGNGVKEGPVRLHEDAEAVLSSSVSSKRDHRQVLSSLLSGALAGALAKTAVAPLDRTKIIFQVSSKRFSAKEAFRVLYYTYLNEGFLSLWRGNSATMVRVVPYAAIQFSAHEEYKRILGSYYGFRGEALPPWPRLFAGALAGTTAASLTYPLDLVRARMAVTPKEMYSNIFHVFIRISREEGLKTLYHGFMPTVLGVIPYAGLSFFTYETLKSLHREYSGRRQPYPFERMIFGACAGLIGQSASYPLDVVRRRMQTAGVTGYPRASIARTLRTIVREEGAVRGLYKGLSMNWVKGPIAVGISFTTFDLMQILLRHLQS
Sequence of UniProt P23497 (P23497 whole entry, looked up): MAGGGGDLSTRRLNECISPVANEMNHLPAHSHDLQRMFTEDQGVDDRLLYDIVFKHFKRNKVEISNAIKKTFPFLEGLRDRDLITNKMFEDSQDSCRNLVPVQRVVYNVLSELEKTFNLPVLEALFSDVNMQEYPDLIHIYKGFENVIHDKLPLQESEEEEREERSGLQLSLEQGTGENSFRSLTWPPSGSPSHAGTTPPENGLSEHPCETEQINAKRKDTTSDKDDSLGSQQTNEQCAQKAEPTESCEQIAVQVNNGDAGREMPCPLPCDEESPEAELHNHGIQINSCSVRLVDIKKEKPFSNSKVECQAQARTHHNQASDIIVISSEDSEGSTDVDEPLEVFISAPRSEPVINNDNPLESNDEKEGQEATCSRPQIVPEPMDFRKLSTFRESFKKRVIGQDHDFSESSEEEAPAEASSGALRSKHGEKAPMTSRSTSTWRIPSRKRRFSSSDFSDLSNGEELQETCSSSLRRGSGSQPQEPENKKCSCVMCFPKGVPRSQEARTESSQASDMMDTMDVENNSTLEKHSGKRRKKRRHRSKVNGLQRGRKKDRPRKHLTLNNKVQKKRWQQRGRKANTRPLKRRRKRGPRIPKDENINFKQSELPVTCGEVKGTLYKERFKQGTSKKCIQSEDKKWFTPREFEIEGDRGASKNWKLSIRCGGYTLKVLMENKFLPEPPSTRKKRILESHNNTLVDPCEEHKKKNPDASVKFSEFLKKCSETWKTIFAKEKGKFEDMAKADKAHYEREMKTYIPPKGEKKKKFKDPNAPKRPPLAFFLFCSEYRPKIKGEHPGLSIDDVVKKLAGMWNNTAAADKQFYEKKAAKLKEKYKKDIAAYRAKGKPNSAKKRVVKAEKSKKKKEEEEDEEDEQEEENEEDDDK
Sequence of UniProt Q9H4L7 (Q9H4L7 whole entry, looked up): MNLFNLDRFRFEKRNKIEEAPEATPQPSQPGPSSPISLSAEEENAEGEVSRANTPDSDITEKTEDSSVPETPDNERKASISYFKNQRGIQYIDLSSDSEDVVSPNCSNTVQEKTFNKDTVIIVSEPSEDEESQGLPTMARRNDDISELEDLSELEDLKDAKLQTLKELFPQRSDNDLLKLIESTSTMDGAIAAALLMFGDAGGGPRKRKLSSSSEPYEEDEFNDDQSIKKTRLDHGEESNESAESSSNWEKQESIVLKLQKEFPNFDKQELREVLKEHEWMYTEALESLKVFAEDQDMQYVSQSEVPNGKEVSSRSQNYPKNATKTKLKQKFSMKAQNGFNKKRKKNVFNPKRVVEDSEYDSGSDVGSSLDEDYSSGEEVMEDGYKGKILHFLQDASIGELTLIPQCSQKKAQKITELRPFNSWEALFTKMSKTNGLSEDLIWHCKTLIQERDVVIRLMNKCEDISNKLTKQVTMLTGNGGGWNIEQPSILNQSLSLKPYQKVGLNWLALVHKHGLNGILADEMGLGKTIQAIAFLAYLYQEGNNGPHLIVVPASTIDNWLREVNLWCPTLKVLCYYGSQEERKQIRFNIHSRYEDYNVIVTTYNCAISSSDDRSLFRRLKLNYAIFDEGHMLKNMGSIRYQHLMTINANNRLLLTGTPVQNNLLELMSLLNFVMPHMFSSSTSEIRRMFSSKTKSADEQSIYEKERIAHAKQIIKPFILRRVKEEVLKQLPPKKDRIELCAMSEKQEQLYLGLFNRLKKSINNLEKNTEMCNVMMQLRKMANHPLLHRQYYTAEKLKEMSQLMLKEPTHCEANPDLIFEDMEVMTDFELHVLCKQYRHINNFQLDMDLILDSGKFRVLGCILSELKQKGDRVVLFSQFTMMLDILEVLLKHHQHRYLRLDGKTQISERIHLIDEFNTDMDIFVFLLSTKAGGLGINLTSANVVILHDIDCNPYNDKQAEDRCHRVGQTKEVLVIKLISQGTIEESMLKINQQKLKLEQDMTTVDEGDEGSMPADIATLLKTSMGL
Sequence of UniProt O75494 (O75494 whole entry, looked up): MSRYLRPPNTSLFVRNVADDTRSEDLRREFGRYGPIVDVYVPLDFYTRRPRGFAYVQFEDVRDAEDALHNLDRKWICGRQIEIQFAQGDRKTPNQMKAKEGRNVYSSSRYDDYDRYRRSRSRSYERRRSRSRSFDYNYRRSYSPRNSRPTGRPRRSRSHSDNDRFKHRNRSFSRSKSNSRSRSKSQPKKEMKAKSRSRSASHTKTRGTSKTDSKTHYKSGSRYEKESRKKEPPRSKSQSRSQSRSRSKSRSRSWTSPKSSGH
Sequence of UniProt Q9NUY8 (Q9NUY8 whole entry, looked up): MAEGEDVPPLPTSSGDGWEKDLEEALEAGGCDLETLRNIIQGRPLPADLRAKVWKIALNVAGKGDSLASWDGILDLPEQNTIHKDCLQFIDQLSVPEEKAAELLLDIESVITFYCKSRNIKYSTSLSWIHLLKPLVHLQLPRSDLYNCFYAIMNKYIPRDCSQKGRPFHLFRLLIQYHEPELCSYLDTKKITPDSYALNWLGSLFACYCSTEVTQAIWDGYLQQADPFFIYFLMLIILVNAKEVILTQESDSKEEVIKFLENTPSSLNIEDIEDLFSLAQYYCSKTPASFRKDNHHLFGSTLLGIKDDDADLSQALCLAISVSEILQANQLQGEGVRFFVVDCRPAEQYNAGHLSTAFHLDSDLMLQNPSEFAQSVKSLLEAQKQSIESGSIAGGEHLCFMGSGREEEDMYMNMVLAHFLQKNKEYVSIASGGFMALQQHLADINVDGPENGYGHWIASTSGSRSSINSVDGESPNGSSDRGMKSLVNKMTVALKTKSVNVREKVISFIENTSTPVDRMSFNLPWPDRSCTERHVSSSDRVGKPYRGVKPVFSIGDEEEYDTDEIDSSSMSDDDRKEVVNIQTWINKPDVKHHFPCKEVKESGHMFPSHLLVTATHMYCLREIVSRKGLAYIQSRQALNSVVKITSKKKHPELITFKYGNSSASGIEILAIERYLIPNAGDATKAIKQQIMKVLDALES
Sequence of UniProt Q9NQZ5 (Q9NQZ5 whole entry, looked up): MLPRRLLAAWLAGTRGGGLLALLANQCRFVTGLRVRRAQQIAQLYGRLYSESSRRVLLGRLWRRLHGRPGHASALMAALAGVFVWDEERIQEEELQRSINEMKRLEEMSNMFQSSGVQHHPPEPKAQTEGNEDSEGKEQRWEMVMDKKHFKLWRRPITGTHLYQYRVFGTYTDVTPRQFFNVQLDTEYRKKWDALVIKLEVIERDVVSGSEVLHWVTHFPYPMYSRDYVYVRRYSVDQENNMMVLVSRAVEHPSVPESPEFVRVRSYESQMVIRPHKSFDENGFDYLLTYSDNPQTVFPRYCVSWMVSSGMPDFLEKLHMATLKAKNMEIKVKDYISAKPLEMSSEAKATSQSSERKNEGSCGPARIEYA
Sequence of UniProt P62072 (P62072 whole entry, looked up): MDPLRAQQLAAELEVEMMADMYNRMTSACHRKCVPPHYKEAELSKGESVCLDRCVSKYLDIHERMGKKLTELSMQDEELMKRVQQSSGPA
Sequence of UniProt Q00059 (Q00059 whole entry, looked up): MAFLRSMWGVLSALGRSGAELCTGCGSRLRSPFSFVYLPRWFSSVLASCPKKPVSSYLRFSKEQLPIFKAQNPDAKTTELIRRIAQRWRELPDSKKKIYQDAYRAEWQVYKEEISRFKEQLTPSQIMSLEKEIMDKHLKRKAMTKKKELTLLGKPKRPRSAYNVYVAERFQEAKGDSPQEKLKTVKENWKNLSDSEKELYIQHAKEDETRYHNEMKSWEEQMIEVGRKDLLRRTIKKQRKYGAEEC
Sequence of UniProt P84103 (P84103 whole entry, looked up): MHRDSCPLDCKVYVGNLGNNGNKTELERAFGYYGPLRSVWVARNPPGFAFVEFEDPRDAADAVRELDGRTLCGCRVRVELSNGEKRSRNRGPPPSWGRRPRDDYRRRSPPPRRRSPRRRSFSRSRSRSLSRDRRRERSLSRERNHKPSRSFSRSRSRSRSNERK

| Target | log2 fold change [1] | log2 fold change [2] | log2 fold change [3] | log2 fold change [4] | log2 fold change (Nexturastat A) | log2 fold change (vemurafenib) | log2 fold change [5] | log2 fold change [6] | log2 fold change (givinostat) | log2 fold change (barasertib) | log2 fold change [7] | log2 fold change (volasertib) | log2 fold change [8] | log2 fold change (epoxomicin) | log2 fold change [9] | log2 fold change [10] | log2 fold change [11] | log2 fold change (rosiglitazone) | log2 fold change [12] | log2 fold change [13] |
| --- | --- | --- | --- | --- | --- | --- | --- | --- | --- | --- | --- | --- | --- | --- | --- | --- | --- | --- | --- | --- |
| SRC isoform 2 (UniProt P12931) | -0.006 | 0.022 | -0.016 | -0.06 | -0.075 | 0.068 | 0.069 | -0.06 | -0.091 | -0.01 | 0.079 | -0.03 | 0.108 | -0.16 | -0.101 | -0.066 | -0.032 | 0.029 | -0.002 | -0.149 |
| STAT6 (UniProt P42226) | -0.092 | -0.111 | 0.053 | 0.015 | 0.044 | 0.058 | 0.082 | -0.012 | 0.078 | 0.001 | -0.196 | -0.594 (active) | -0.02 | -0.074 | -0.033 | 0.1 | 0.093 | 0.038 | 0.018 | -0.11 |
| SRSF3 (UniProt P84103) | -0.019 | 0.047 | -0.208 | -0.103 | 0.124 | -0.064 | -0.173 | 0.047 | -0.029 | -0.093 | 0.198 | 0.313 | -0.075 | -0.213 | 0.028 | 0.189 | -0.139 | -0.115 | 0.18 | 0.233 |
| SMAP (UniProt O00193) | -0.018 | -0.002 | -0.03 | 0.062 | -0.059 | -0.006 | 0.001 | -0.107 | -0.02 | 0.008 | -0.024 | 0.023 | -0.043 | 0.06 | -0.02 | 0.014 | -0.011 | -0.038 | -0.088 | -0.045 |
| TCOF1 isoform 4 (UniProt Q13428) | -0.03 | 0.015 | -0.028 | -0.019 | -0.001 | -0.029 | -0.012 | -0.004 | 0.056 | 0.006 | -0.018 | 0.034 | -0.016 | -0.02 | 0.013 | 0.063 | -0.052 | -0.011 | 0.019 | -0.06 |
| STARD7 (UniProt Q9NQZ5) | 0.061 | 0.015 | 0.004 | -0.01 | -0.053 | 0 | -0.033 | 0.024 | -0.029 | -0.008 | -0.07 | -0.032 | 0.007 | 0.024 | 0.037 | -0.123 | 0.012 | 0.055 | 0.012 | -0.158 |
| SMARCAD1 isoform 2 (UniProt Q9H4L7) | 0.028 | -0.072 | -0.026 | 0.064 | -0.028 | 0.192 | 0.101 | 0.035 | 0.127 | 0.089 | -0.085 | -0.378 (active) | 0.057 | 0.046 | -0.055 | -0.1 | 0.04 | 0.071 | -0.037 | -0.1 |
| SLC25A36 (UniProt Q96CQ1) | 0.044 | 0.008 | -0.172 | -0.048 | 0.016 | -0.297 (active) | 0.016 | -0.067 | 0.115 | -0.011 | -0.133 | 0.059 | 0.045 | 0.026 | -0.002 | -0.135 | -0.217 | -0.073 | 0.02 | 0.046 |
| STXBP5 (UniProt Q5T5C0) | -0.021 | -0.041 | -0.007 | -0.006 | -0.002 | -0.038 | 0.013 | -0.006 | 0.022 | -0.004 | -0.085 | -0.344 (active) | 0.021 | 0.151 | -0.019 | 0.046 | 0.033 | 0.007 | 0.015 | -0.006 |
| TBRG4 (UniProt Q969Z0) | 0.08 | -0.006 | 0.073 | 0.151 | -0.072 | 0.05 | 0.185 | -0.059 | 0.099 | 0.125 | -0.361 | -0.583 | -0.003 | 0.12 | -0.034 | 0.009 | 0.111 | 0.073 | 0.047 | -1.19 (active) |
| TFAM (UniProt Q00059) | 0.039 | -0.004 | -0.036 | -0.036 | 0.079 | -0.05 | -0.043 | -0.033 | -0.055 | -0.023 | 0.058 | 0.059 | 0.007 | -0.053 | 0.035 | 0.062 | -0.074 | -0.017 | 0.098 | 0.049 |
| SP100 isoform 4 (UniProt P23497) | 0.02 | -0.004 | 0.072 | -0.008 | -0.119 | -0.019 | 0.159 | 0 | -0.005 | 0.003 | -0.021 | -0.065 | 0.012 | -0.006 | 0.023 | 0.056 | -0.045 | -0.009 | -0.059 | -0.064 |
| TBC1D23 (UniProt Q9NUY8) | 0.029 | -0.038 | 0.005 | 0.005 | -0.071 | 0.035 | 0.034 | -0.074 | 0.006 | 0.041 | -0.228 | -0.261 | 0.008 | 0.049 | -0.05 | -0.069 | 0.025 | 0.042 | 0.043 | -0.651 (active) |
| SRSF10 (UniProt O75494) | -0.046 | 0.029 | -0.076 | -0.134 | 0.227 | -0.027 | -0.027 | 0.083 | 0.017 | -0.045 | 0.141 | 0.274 | -0.197 | -0.408 | 0.047 | 0.276 | -0.127 | -0.073 | 0.498 | 0.237 |
| TIMM10 (UniProt P62072) | 0.031 | -0.078 | 0.018 | 0.045 | -0.124 | 0.058 | -0.093 | -0.049 | -0.05 | 0.022 | 0.029 | 0.052 | -0.023 | 0.032 | 0.059 | 0.006 | -0.046 | -0.007 | -0.074 | 0.14 |
| SLC25A42 (UniProt Q86VD7) | -0.007 | 0.041 | 0.038 | -0.049 | -0.021 | -0.015 | 0.089 | -0.054 | -0.006 | 0.001 | -0.025 | 0.039 | -0.028 | 0 | 0.019 | 0.002 | -0.021 | 0.025 | 0.022 | 0.022 |
